Results filed as inconclusive are left out. The source made the active and inactive calls. Calls follow the shape of the dose curve; as a rule, active = well fitted inhibition curve with a large enough effect; inconclusive = small, poorly fitted or top-dose-only effect; inactive = flat fitted curve, though single readings scatter.
Key:
Assay in all cases: qHTS profiling for inhibitors of Plasmodium falciparum proliferation (AID 504749); also: nearly all actives have a fitted effect of over 60% in size
Settings in all cases: P. falciparum in erythrocytes, SYBR Green DNA, 72 h; series mostly up to 28.7 µM
[1] = system: CP268
Procedure, shortened: (§1)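 Fluorescence of SYBR Green-bound parasite DNA, read at 485/535 nm, served as the growth measure. Infected erythrocytes were cultured with compound 72 h; artemisinin (0.29 uM) and DMSO wells defined the normalization range.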

[2] = system: CP269
Procedure, shortened: as §1

[3] = system: CP286
Procedure, shortened: as §1

[4] = system: CP291
Procedure, shortened: as §1

[5] = system: CP297
Procedure, shortened: as §1

[6] = system: CP305
Procedure, shortened: as §1

[7] = system: CP315
Procedure, shortened: as §1

[8] = system: CP325
Procedure, shortened: as §1

[9] = system: CP329
Procedure, shortened: as §1

[10] = system: CP335
Procedure, shortened: as §1

[11] = system: DFO2036
Procedure, shortened: as §1

[12] = system: DIV30
Procedure, shortened: as §1

[13] = system: Dd2
Procedure, shortened: as §1

[14] = system: ECU
Procedure, shortened: as §1

[15] = system: FAB9
Procedure, shortened: as §1

[16] = system: GB4
Procedure, shortened: as §1

[17] = system: HB3
Procedure, shortened: as §1

[18] = system: ICS
Procedure, shortened: as §1

[19] = system: DIV17
Procedure, shortened: as §1

[20] = system: DIV14
Procedure, shortened: as §1

Measured: Potency
Potency is read from the fitted curve at half-maximal effect.

CCCCCCCCCCCCCCCCCCO
not listed: [19] | [20]
inactive: all other assays above

CC[N+](C)(CC)CCOC(=O)C1c2ccccc2Oc2ccccc21
not listed: [20]
inactive: all other assays above

Cc1cc(C)c(NC(=O)CN(CC(=O)O)CC(=O)O)c(C)c1Br
not listed: [11] | [14]
inactive: all other assays above

CCN(CC)CCOC(=O)C(c1ccccc1)c1ccccc1
not listed: [13] | [16] | [18]
inactive: all other assays above

CC(=O)N(CC(O)CO)c1c(I)c(C(=O)NCC(O)CO)c(I)c(C(=O)NCC(O)CO)c1I (stereo not given)
active: [17] 10000 nM | [18] 7080 nM
not listed: [10] | [14] | [16] | [19] | [20]
inactive: all other assays above

O=C(O)c1cc(=O)c2ccccc2o1
not listed: [16] | [19]
inactive: all other assays above

Nc1ncnc(Nc2ccccc2)n1
not listed: [10] | [11] | [19]
inactive: all other assays above

Cc1cc(-n2nc3ccc(Cl)cc3n2)c(O)c(C(C)(C)C)c1
not listed: [11] | [14]
inactive: all other assays above

O=C1c2ccccc2S(=O)(=O)N1CCCCN1CCN(c2ncccn2)CC1
not listed: [19]
inactive: all other assays above

Cc1c(C)c2c(c(C)c1OC(=O)c1cccnc1)CC[C@@](C)(CCC[C@H](C)CCC[C@H](C)CCCC(C)C)O2
inactive: all assays above

CC(=O)OCC(COC(C)=O)OC(C)=O
not listed: [10]
inactive: all other assays above

Cc1cccc(C(=O)O)c1O
not listed: [19] | [20]
inactive: all other assays above

FC(F)(F)C(Cl)Br (stereo not given)
not listed: [19]
inactive: all other assays above

CC1CCN(CCCC(=O)c2ccc(F)cc2)CC1
not listed: [10] | [19] | [20]
inactive: all other assays above

NCc1ccc(S(N)(=O)=O)cc1
active: [17] 3980 nM | [18] 2510 nM
not listed: [10] | [16] | [19] | [20]
inactive: all other assays above

CCCCCCCCCCCCCCCCN
inactive: all assays above

COC(=O)c1ccccc1C(=O)c1ccc(OCCN2CCCCC2)cc1
not listed: [13] | [19] | [20]
inactive: all other assays above

OC[C@@H](O)[C@@H](O)[C@H](O)[C@H](O)CO
not listed: [10]
inactive: all other assays above

COc1ccc(Cc2cnc(N)nc2N)cc1OC
active: [14] 3980 nM | [15] 7940 nM | [16] 2390 nM
not listed: [5] | [17]
inactive: all other assays above

CN(C/C=C/C#CC(C)(C)C)Cc1cccc2ccccc12
not listed: [3] | [18]
inactive: all other assays above

CCN1CC(CCN2CCOCC2)C(c2ccccc2)(c2ccccc2)C1=O (stereo not given)
active: [13] 12600 nM
not listed: [5] | [10] | [14] | [16] | [18] | [20]
inactive: all other assays above

COC(=O)c1ccc(O)cc1
not listed: [7]
inactive: all other assays above

NS(=O)(=O)c1ccc(NC(=O)CCC(=O)O)cc1
not listed: [4]
inactive: all other assays above

CCCCCCCCCCOc1cc2c(=O)c(C(=O)OCC)c[nH]c2cc1OCC
inactive: [7]
active: [1] 2.4 nM | [3] 3.5 nM | [6] 2.1 nM | [10] 1.3 nM | [11] 1.4 nM | [20] 5.4 nM | [19] 6.7 nM | [13] 2.8 nM | [14] 2.8 nM | [15] 5 nM | [16] 2.1 nM | [17] 2 nM | [18] 3.2 nM

O=C(Cn1ccnc1[N+](=O)[O-])NCCO
not listed: [5]
inactive: all other assays above
